Test systems include SK-MEL-2 melanoma; EKVX NSCLC; SN12C renal; UO-31 renal; TK-10 renal; ACHN renal; CAKI-1 renal; A498 renal; CCRF-CEM leukemia; MOLT-4 leukemia; RPMI-8226 leukemia; OVCAR-8 ovarian; OVCAR-5 ovarian; OVCAR-4 ovarian; SK-OV-3 ovarian; IGROV1 ovarian; OVCAR-3 ovarian; HS 578T breast; NCI/ADR-RES ovarian.
Common to all, as to experiment: NCI-60 one-dose screen, 48 h (100 = growth as untreated, 0 = no growth, -100 = all killed)
Common to all, as to conditions: 10 µM unless noted

This is part of a sample that, as a whole, favours compounds with a hit. Of some 83,000 tested, about 20% had one in any assay.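 Single-concentration screen, 48 h exposure, 96-well plates. Endpoint: percent growth. Below 10 = active.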 Values without a mark were called inactive. The source made the active and inactive calls.

In the case of `CCCCc1ccc(Nc2ccc(Nc3ccc(CCCC)cc3S(=O)(=O)O)c3c2C(=O)c2ccccc2C3=O)c(S(=O)(=O)O)c1`, the growth was 67.1% in the test with SK-MEL-2 melanoma; 83.3% in the test with EKVX NSCLC; 91% with SN12C renal; 66.5% with UO-31 renal; 114% with TK-10 renal; 94.5% in the test with ACHN renal. In addition, the growth was 95.6% in the test with CAKI-1 renal; 119% in the test with A498 renal; 80.9% in the test with CCRF-CEM leukemia; 96.8% with MOLT-4 leukemia; 52% in the test with RPMI-8226 leukemia; 99.8% with OVCAR-8 ovarian. Also, the growth in the test on OVCAR-5 ovarian is 97.8%; in the test on OVCAR-4 ovarian, 99.9%; in the test with SK-OV-3 ovarian it was 91.5%; with IGROV1 ovarian it was -16.9% (active); in the test on OVCAR-3 ovarian, 103%; in the test on HS 578T breast it was 102%. Moreover, in the test with NCI/ADR-RES ovarian, the growth was 107%.
`COc1cccc(-c2nc3sccn3c2-c2ccnc(NCCNS(=O)(=O)c3cccc(F)c3)c2)c1`: the growth in the test with SK-MEL-2 melanoma is 40.8%; with EKVX NSCLC it was 38.5%; with SN12C renal, 27.6%; in the test on UO-31 renal it was 6.44% (active); in the test on TK-10 renal, 51.4%; in the test on ACHN renal it was 20.5%. Also, the growth was 21.3% in the test with CAKI-1 renal; 36.6% with A498 renal; 16.5% with CCRF-CEM leukemia; 20.2% in the test with MOLT-4 leukemia; -25.3% (active) in the test with RPMI-8226 leukemia; 12.7% in the test with OVCAR-8 ovarian. The growth with OVCAR-5 ovarian was 71.4%; with OVCAR-4 ovarian, 21.5%; with SK-OV-3 ovarian it was 45.9%; with IGROV1 ovarian, 31.6%; in the test with HS 578T breast, 27.9%; with NCI/ADR-RES ovarian it was 12.6%.
As for `CCCCCCCOc1c(OC)cc(C2CC(=O)Nc3c2c(C)nn3-c2nc3ccccc3[nH]2)cc1OC` (stereo unspecified), the growth in the test on SK-MEL-2 melanoma was -56.8% (active); in the test with EKVX NSCLC, -26.5% (active); in the test with SN12C renal it was 9.34% (active); in the test with UO-31 renal, -69.7% (active); in the test with TK-10 renal it was 11%; in the test with ACHN renal, 1.49% (active). For the same compound, the growth is -41% (active) in the test with CAKI-1 renal; -28.6% (active) with A498 renal; 24.5% with CCRF-CEM leukemia; 15.2% in the test with MOLT-4 leukemia; 8.24% (active) in the test with RPMI-8226 leukemia; -19.4% (active) with OVCAR-8 ovarian. For the same compound, the growth was 9.97% (active) in the test with OVCAR-5 ovarian; -11.8% (active) in the test with OVCAR-4 ovarian; -51.3% (active) in the test on SK-OV-3 ovarian; 2.58% (active) with IGROV1 ovarian; -19.8% (active) in the test with HS 578T breast; 13.7% in the test on NCI/ADR-RES ovarian.
Consider `COC(=O)/C=C1\S/C(=N\NS(=O)(=O)c2ccc(C)cc2)N(c2ccccc2)C1=O`, for which the growth with SK-MEL-2 melanoma is 107%; in the test on EKVX NSCLC it was 100%; in the test on SN12C renal, 98.6%; in the test with UO-31 renal, 90.8%; in the test on TK-10 renal, 109%; in the test with ACHN renal, 104%. For the same compound, the growth in the test on CAKI-1 renal is 96.6%; with A498 renal it was 80.6%; in the test on CCRF-CEM leukemia, 101%; in the test with MOLT-4 leukemia it was 93.9%; with RPMI-8226 leukemia, 106%; with OVCAR-8 ovarian it was 99.8%. Further, the growth in the test with OVCAR-5 ovarian is 109%; with OVCAR-4 ovarian it was 91%; in the test on SK-OV-3 ovarian it was 111%; in the test on IGROV1 ovarian it was 103%; in the test on OVCAR-3 ovarian, 105%; in the test with NCI/ADR-RES ovarian, 108%.
Regarding `COc1ccc(-c2nc3ccc4[nH]ncc4c3c3c2CCCC3)cc1B(O)O`, the growth with SK-MEL-2 melanoma was 56.1%; with EKVX NSCLC it was 17.7%; in the test on SN12C renal it was 52%; in the test on UO-31 renal, 33.7%; with TK-10 renal, 49.5%; with ACHN renal it was 20.9%. Further, the growth in the test on CAKI-1 renal is -1.55% (active); with A498 renal it was 8.27% (active); in the test with CCRF-CEM leukemia it was 46.8%; in the test with MOLT-4 leukemia, 48.8%; with RPMI-8226 leukemia, 47.6%; in the test with OVCAR-8 ovarian, 56.4%. Besides, the growth with OVCAR-5 ovarian was 90.5%; in the test on OVCAR-4 ovarian, 74.8%; with SK-OV-3 ovarian it was 14.4%; with IGROV1 ovarian, 35.6%; in the test on OVCAR-3 ovarian, 94.8%; in the test on HS 578T breast it was 0.224% (active). Moreover, in the test with NCI/ADR-RES ovarian, the growth is 71.2%.
As for `COc1cc(C2CC(c3ccc(Nc4ccnc5cc(Cl)ccc45)cc3)=NN2C=O)cc(OC)c1OC` (stereo unspecified), the growth in the test on SK-MEL-2 melanoma was 97.4%; with EKVX NSCLC, 76.7%; in the test on SN12C renal, 86.7%; in the test on UO-31 renal it was 61.9%; with TK-10 renal it was 92.8%; in the test with ACHN renal, 87.5%. Besides, the growth in the test on CAKI-1 renal is 86.7%; with A498 renal it was 93.2%; in the test on CCRF-CEM leukemia, 58%; in the test on MOLT-4 leukemia, 43.1%; with RPMI-8226 leukemia it was 21.3%; in the test on OVCAR-8 ovarian, 74%. Further, the growth was 109% in the test with OVCAR-5 ovarian; 86.3% in the test with OVCAR-4 ovarian; 86.8% in the test on SK-OV-3 ovarian; 106% in the test with IGROV1 ovarian; 2.55% (active) in the test with OVCAR-3 ovarian; 26.2% with HS 578T breast. Besides, the growth in the test on NCI/ADR-RES ovarian is 73.4%.
For the compound `CC(C)C(NC(=O)C1(NC(=O)OCc2ccccc2)CCCC1)C(=O)O` (stereo unspecified), the growth with SK-MEL-2 melanoma was 107%; in the test with EKVX NSCLC it was 110%; in the test on SN12C renal it was 102%; with UO-31 renal, 81%; in the test on TK-10 renal, 108%; in the test on ACHN renal it was 96.8%. Besides, the growth was 102% in the test with CAKI-1 renal; 102% with A498 renal; 104% with CCRF-CEM leukemia; 96% in the test on MOLT-4 leukemia; 111% in the test on RPMI-8226 leukemia; 110% with OVCAR-8 ovarian. Further, the growth in the test with OVCAR-5 ovarian is 94.8%; in the test with OVCAR-4 ovarian, 124%; in the test with SK-OV-3 ovarian, 96.2%; with IGROV1 ovarian it was 107%; in the test on OVCAR-3 ovarian it was 120%; in the test with NCI/ADR-RES ovarian, 104%.
In the case of `C[C@H]1[C@H]2[C@H]3CC[C@@H]4[C@@]5(C)C/C(=C/c6cccnc6)C(=O)C(C)(C)[C@@H]5CC[C@@]4(C)[C@]3(C)CC[C@]23CO[C@]1(C)[C@@H](C(=O)/C=C\c1cccnc1)C3`, the growth in the test on SK-MEL-2 melanoma was -25.5% (active); with EKVX NSCLC it was -1.58% (active); with SN12C renal, -17.7% (active); in the test on UO-31 renal, -97.3% (active); in the test with TK-10 renal, -14.5% (active); with ACHN renal it was -22.2% (active). Further, the growth in the test on CAKI-1 renal is 9.32% (active); in the test with A498 renal it was -59.1% (active); with CCRF-CEM leukemia, 17.9%; with MOLT-4 leukemia, 16.7%; with RPMI-8226 leukemia it was 5.06% (active); in the test with OVCAR-8 ovarian, -13.6% (active). For the same compound, the growth in the test with OVCAR-5 ovarian is -4% (active); with OVCAR-4 ovarian, 18.6%; in the test on SK-OV-3 ovarian, 58.9%; in the test on IGROV1 ovarian, 1.25% (active); in the test with OVCAR-3 ovarian it was -43.7% (active); in the test on HS 578T breast it was 11.2%. Also, the growth with NCI/ADR-RES ovarian is 2.97% (active).
`COc1ccc(NC(=O)CSc2nnc(-c3cc(-c4ccccc4)nc4ccccc34)n2-c2ccccc2)cc1`: the growth with SK-MEL-2 melanoma is 102%; with EKVX NSCLC, 78.1%; with SN12C renal it was 88.9%; in the test on UO-31 renal, 67%; in the test with TK-10 renal it was 117%; in the test with ACHN renal, 94.6%. In addition, the growth in the test with CAKI-1 renal was 80%; in the test on A498 renal, 74.3%; in the test on CCRF-CEM leukemia it was 86.9%; in the test on MOLT-4 leukemia it was 80.2%; in the test with RPMI-8226 leukemia, 90.1%; with OVCAR-8 ovarian it was 90.4%. Also, the growth is 99.2% with OVCAR-5 ovarian; 90.3% in the test with OVCAR-4 ovarian; 102% in the test on SK-OV-3 ovarian; 92.5% in the test with IGROV1 ovarian; 94.7% in the test with HS 578T breast; 91.8% in the test on NCI/ADR-RES ovarian.

For the origin of these results see PubChem BioAssay (NCI).
